Data from PubChem BioAssay AID1159580 (chemical genetic matrix, 2015).
The campaign covered roughly 5,500 compounds. About 2,000 (36%) were called active. About 18% were inconclusive and are not listed. The list shows a part of the results. Unmarked numbers belong to inactive results. Rule as the data show it: active = normalized growth mostly below about 0.91 (no sharp cut-off); inconclusive = no clear call, values can overlap the other calls; inactive = mostly above about 0.92.

Assay: chemical genetic growth profiling, strain panel (AID 1159580);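 also: tested at 20 µM; growth read once vehicle control cultures reached saturation at 30 °C; 1 = growth at the plate median or of vehicle wells; lower values mean less growth of the strain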
Details: S. cerevisiae deletion strains, growth OD

For O=c1c(O)c(-c2ccc(O)cc2)oc2ccccc12, which normalized growth (locus YAL021C, strain ccr4, active compounds read low) is on record?
Its normalized growth is 0.576 (active).

And the normalized growth (locus YAL026C, strain drs2, active compounds read low)?
Its normalized growth is 0.707 (active).

What about the normalized growth (locus YAL030W, strain snc1, active compounds read low) of the same compound?
Its normalized growth is 0.809 (active).

And the normalized growth (locus YBL061C, strain skt5, active compounds read low)?
The normalized growth was 0.714 (active).

What about the normalized growth (locus YBR009C, strain hhf1, active compounds read low) of the same compound?
Its normalized growth is 0.7 (active).

And the normalized growth (locus YBR023C, strain chs3, active compounds read low)?
The normalized growth was 0.643 (active).

And the normalized growth (locus YBR171W, strain sec66, active compounds read low)?
Its normalized growth is 0.903.

And the normalized growth (locus YBR231C, strain swc5, active compounds read low)?
Its normalized growth is 0.794 (active).

And the normalized growth (locus YBR279W, strain paf1, active compounds read low)?
Its normalized growth is 0.749 (active).

And the normalized growth (locus YCL011C, strain gbp2, active compounds read low)?
The normalized growth was 0.762 (active).

And the normalized growth (locus YCL016C, strain dcc1, active compounds read low)?
Its normalized growth is 0.849 (active).

And the normalized growth (locus YCL061C, strain MRC1, active compounds read low)?
The normalized growth was 0.904 (active).

And the normalized growth (locus YCL069W, strain vba3, active compounds read low)?
Its normalized growth is 0.816 (active).

And the normalized growth (locus YCR088W, strain abp1, active compounds read low)?
Its normalized growth is 0.962.

What about the normalized growth (locus YDL005C, strain med2, active compounds read low) of the same compound?
The normalized growth was 0.965.

And the normalized growth (locus YDL040C, strain nat1, active compounds read low)?
Its normalized growth is 0.934.

What about the normalized growth (locus YDR001C, strain nth1, active compounds read low) of the same compound?
Its normalized growth is 0.936.

And the normalized growth (locus YDR069C, strain doa4, active compounds read low)?
The normalized growth was 0.56 (active).

What about the normalized growth (locus YDR137W, strain rgp1, active compounds read low) of the same compound?
The normalized growth was 0.397 (active).

What about the normalized growth (locus YDR159W, strain sac3, active compounds read low) of the same compound?
Its normalized growth is 0.792 (active).

What about the normalized growth (locus YDR195W, strain ref2) of the same compound?
Its normalized growth is 1.34 [resistant] (active).

What about the normalized growth (locus YDR297W, strain sur2, active compounds read low) of the same compound?
Its normalized growth is 0.82 (active).

And the normalized growth (locus YDR334W, strain swr1, active compounds read low)?
The normalized growth was 0.831 (active).

And the normalized growth (locus YDR335W, strain msn5, active compounds read low)?
The normalized growth was 0.789 (active).

And the normalized growth (locus YDR392W, strain spt3, active compounds read low)?
Its normalized growth is 0.284 (active).

What about the normalized growth (locus YEL003W, strain gim4, active compounds read low) of the same compound?
The normalized growth was 0.79 (active).

And the normalized growth (locus YEL037C, strain rad23, active compounds read low)?
The normalized growth was 0.853 (active).

And the normalized growth (locus YEL061C, strain CIN8 (second series), active compounds read low)?
The normalized growth was 0.885 (active).

What about the normalized growth (locus YER015W, strain faa2, active compounds read low) of the same compound?
The normalized growth was 0.615 (active).

And the normalized growth (locus YER016W, strain bim1, active compounds read low)?
The normalized growth was 0.863 (active).

And the normalized growth (locus YER111C, strain swi4, active compounds read low)?
The normalized growth was 0.745 (active).

What about the normalized growth (locus YER155C, strain BEM2 (second series), active compounds read low) of the same compound?
Its normalized growth is 0.489 (active).

And the normalized growth (locus YFR010W, strain ubp6, active compounds read low)?
Its normalized growth is 0.84 (active).

And the normalized growth (locus YGL167C, strain pmr1, active compounds read low)?
Its normalized growth is 0.921.

What about the normalized growth (locus YGL173C, strain kem1, active compounds read low) of the same compound?
The normalized growth was 0.499 (active).

What about the normalized growth (locus YGL227W, strain vid30, active compounds read low) of the same compound?
The normalized growth was 0.962.

What about the normalized growth (locus YGL240W, strain doc1, active compounds read low) of the same compound?
The normalized growth was 0.855 (active).

And the normalized growth (locus YGL253W, strain hxk2, active compounds read low)?
The normalized growth was 0.63 (active).

What about the normalized growth (locus YHR013C, strain ard1, active compounds read low) of the same compound?
Its normalized growth is 0.506 (active).

What about the normalized growth (locus YHR027C, strain rpn1, active compounds read low) of the same compound?
The normalized growth was 0.546 (active).

What about the normalized growth (locus YHR030C, strain SLT2, active compounds read low) of the same compound?
Its normalized growth is 0.847 (active).

What about the normalized growth (locus YHR079C, strain IRE1, active compounds read low) of the same compound?
Its normalized growth is 0.855.

And the normalized growth (locus YHR142W, strain chs7, active compounds read low)?
The normalized growth was 0.495 (active).

What about the normalized growth (locus YJL092W, strain hpr5, active compounds read low) of the same compound?
The normalized growth was 0.922.

And the normalized growth (locus YJL095W, strain BCK1 (second series), active compounds read low)?
The normalized growth was 0.731 (active).

What about the normalized growth (locus YJL095W, strain BCK1, active compounds read low) of the same compound?
Its normalized growth is 0.833 (active).

What about the normalized growth (locus YJL115W, strain asf1, active compounds read low) of the same compound?
Its normalized growth is 0.971.

And the normalized growth (locus YJL129C, strain trk1, active compounds read low)?
The normalized growth was 0.717 (active).

What about the normalized growth (locus YJL154C, strain vps35, active compounds read low) of the same compound?
The normalized growth was 0.931.

And the normalized growth (locus YJL164C, strain tpk1, active compounds read low)?
Its normalized growth is 0.564 (active).

What about the normalized growth (locus YJL166W, strain qcr8, active compounds read low) of the same compound?
The normalized growth was 0.538 (active).

What about the normalized growth (locus YJL187C, strain SWE1, active compounds read low) of the same compound?
Its normalized growth is 0.725 (active).

And the normalized growth (locus YJR066W, strain TOR1, active compounds read low)?
Its normalized growth is 0.842.

What about the normalized growth (locus YKL160W, strain elf1, active compounds read low) of the same compound?
Its normalized growth is 0.713 (active).

And the normalized growth (locus YKR026C, strain gcn3, active compounds read low)?
Its normalized growth is 0.945.

What about the normalized growth (locus YKR091W, strain srl3, active compounds read low) of the same compound?
Its normalized growth is 0.937.

What about the normalized growth (locus YLL001W, strain dnm1, active compounds read low) of the same compound?
Its normalized growth is 0.777 (active).

And the normalized growth (locus YLL026W, active compounds read low)?
Its normalized growth is 0.809 (active).

What about the normalized growth (locus YLL041C, strain sdh2, active compounds read low) of the same compound?
The normalized growth was 0.91 (active).

What about the normalized growth (locus YLR027C, strain aat2, active compounds read low) of the same compound?
The normalized growth was 0.695 (active).

What about the normalized growth (locus YLR113W, strain HOG1, active compounds read low) of the same compound?
Its normalized growth is 0.719 (active).

And the normalized growth (locus YLR221C, strain rsa3, active compounds read low)?
The normalized growth was 0.697 (active).

And the normalized growth (locus YLR258W, strain gsy2, active compounds read low)?
Its normalized growth is 0.766 (active).

And the normalized growth (locus YLR262C, strain YPT6 (second series), active compounds read low)?
Its normalized growth is 0.369 (active).

And the normalized growth (locus YLR320W, strain mms22, active compounds read low)?
The normalized growth was 0.426 (active).

What about the normalized growth (locus YLR342W, strain FKS1, active compounds read low) of the same compound?
The normalized growth was 0.757 (active).

And the normalized growth (locus YLR357W, strain rsc2, active compounds read low)?
The normalized growth was 0.9.

And the normalized growth (locus YLR370C, strain arc18, active compounds read low)?
Its normalized growth is 0.781 (active).

What about the normalized growth (locus YLR384C, strain iki3, active compounds read low) of the same compound?
Its normalized growth is 0.905 (active).

And the normalized growth (locus YML120C, strain ndi1, active compounds read low)?
Its normalized growth is 0.669 (active).

And the normalized growth (locus YMR058W, strain fet3, active compounds read low)?
The normalized growth was 0.179 (active).

What about the normalized growth (locus YMR125W, strain sto1, active compounds read low) of the same compound?
Its normalized growth is 0.972.

What about the normalized growth (locus YMR129W, active compounds read low) of the same compound?
The normalized growth was 0.932.

What about the normalized growth (locus YMR205C, strain PFK2, active compounds read low) of the same compound?
Its normalized growth is 0.56 (active).

And the normalized growth (locus YMR231W, strain pep5, active compounds read low)?
The normalized growth was 0.545 (active).

And the normalized growth (locus YNL071W, strain lat1, active compounds read low)?
The normalized growth was 0.471 (active).

What about the normalized growth (locus YNL183C, strain NPR1, active compounds read low) of the same compound?
The normalized growth was 0.838.

What about the normalized growth (locus YNL209W, strain ssb2, active compounds read low) of the same compound?
Its normalized growth is 0.458 (active).

What about the normalized growth (locus YNL248C, strain rpa49, active compounds read low) of the same compound?
The normalized growth was 0.837 (active).

What about the normalized growth (locus YNL322C, strain KRE1 (second series), active compounds read low) of the same compound?
Its normalized growth is 0.909.

What about the normalized growth (locus YNR049C, strain mso1, active compounds read low) of the same compound?
The normalized growth was 0.919.

What about the normalized growth (locus YOR001W, strain rrp6, active compounds read low) of the same compound?
The normalized growth was 0.695 (active).

What about the normalized growth (locus YOR070C, strain gyp1, active compounds read low) of the same compound?
Its normalized growth is 0.666 (active).

And the normalized growth (locus YOR080W, strain dia2, active compounds read low)?
Its normalized growth is 0.861 (active).

What about the normalized growth (locus YOR083W, strain WHI5, active compounds read low) of the same compound?
Its normalized growth is 0.664 (active).

And the normalized growth (locus YOR106W, strain vam3, active compounds read low)?
Its normalized growth is 0.319 (active).

And the normalized growth (locus YOR231W, strain MKK1, active compounds read low)?
The normalized growth was 0.847 (active).

What about the normalized growth (locus YOR265W, strain rbl2, active compounds read low) of the same compound?
Its normalized growth is 0.816 (active).

And the normalized growth (locus YOR270C, strain vph1, active compounds read low)?
The normalized growth was 0.328 (active).

What about the normalized growth (locus YOR290C, strain snf2, active compounds read low) of the same compound?
Its normalized growth is 0.641 (active).

And the normalized growth (locus YPL051W, strain arl3, active compounds read low)?
The normalized growth was 0.441 (active).

What about the normalized growth (locus YPL078C, strain atp4, active compounds read low) of the same compound?
The normalized growth was 0.651 (active).

What about the normalized growth (locus YPL106C, strain sse1, active compounds read low) of the same compound?
The normalized growth was 0.843 (active).

And the normalized growth (locus YPL240C, strain hsp82, active compounds read low)?
Its normalized growth is 0.869 (active).

And the normalized growth (locus YPL256C, strain CLN2, active compounds read low)?
The normalized growth was 0.816 (active).
